The source of these data is PubChem BioAssay (NCI).

The panel holds about 83,000 compounds, 20% with a hit somewhere; the sample as a whole holds those more often.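 96-well plates, one dose, 48 hours. Percent growth reported; active if below 10.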 Unmarked numbers belong to inactive results. Active and inactive are the calls of the source.

This assay has as its system MDA-MB-468 breast. Briefly: NCI-60 one-dose screen, 48 h (100 = growth as untreated, 0 = no growth, -100 = all killed). Conditions: 10 µM unless noted.
On to `COc1ccc(-n2nc(C)c3c(Nc4ccc(NC(=O)Nc5cccc(C(F)(F)F)c5)cc4)ncnc32)cc1`, for which the growth is -14% (active).

`COc1ccccc1-c1ccc2nc(NC(=O)Nc3cc(C(F)(F)F)cc(C(F)(F)F)c3)sc2c1`: the growth was -8.23% (active).

Regarding `N#CCCCCCn1c2ccccc2c2c3[nH]c(=O)[nH]c(=O)c3c3c4ccccc4n(CCCCCC#N)c3c21`, the growth was 69.7%.

`CC(=O)Nc1ccc(Sc2ccc(NC(C)=O)cc2)cc1`: the growth is 100%.

Take `CCOc1cc(Br)c(C(C)NC(=O)c2cccc(OC)c2)cc1OCC` (stereo not given): the growth was 52.6%.

As to `Nc1cc(Cl)cc2cccnc12`, the growth is 92.7%.

With `Nc1nc2ncc(CCNc3ccc(C(=O)NC(CCC(=O)O)C(=O)O)cc3)nc2c(=O)[nH]1` (stereo not given), the growth was 96.7%.

With `CCC1(C(C)C)NC(=O)NC1=O` (stereo not given), the growth is 98.5%.

As to `COc1ccc(-c2cc(/C=C3\C(=O)Nc4ccc(OC)cc43)[nH]n2)cc1`, the growth is 19%.

Consider `CC1(C)NCCC[C@]2(C)[C@H]3CC=C4[C@@H]5C[C@@](C)(CO)CC[C@]5(C)CC[C@@]4(C)[C@]3(C)CC[C@@H]12`, for which the growth is 67.6%.

With `COc1cc(F)c(F)c(Nc2ccc(I)cc2F)c1NS(=O)(=O)C1(C[C@H](O)CO)CC1`, the growth is 67.4%.

For `Fc1ccc(NC(c2ccc(F)cc2)C2CCN(CCCCc3ccccc3)CC2)cc1` (stereo not given), the growth was 7.21% (active).

Consider `CN(/C(N)=N/N=C/c1c2ccccc2cc2ccccc12)C1CCCCC1`, for which the growth was 4.88% (active).

For `CN1CCN(Cc2ccc(NC(=O)c3[nH]ncc3Nc3ncnc4sc5c(c34)CCCC5)cc2)CC1`, the growth was -58.7% (active).

Take `COc1ccc(C(=O)C(Br)C(Br)C(=O)O)cc1` (stereo not given): the growth is 93%.

For `CC(=O)Nc1nonc1-c1nc2ccccc2n1Cc1ccc(C(C)(C)C)cc1`, the growth was 86.8%.

For `COc1cc(/C=C/C(=O)c2ccc(-n3cc(CN4CCN(c5cc6c(cc5F)c(=O)c(C(=O)O)cn6C5CC5)CC4)nn3)cc2)ccc1O`, the growth is 64.8%.

Consider `O=Nc1c2cccnc2n2nnc3ccc(Cl)cc3c12`, for which the growth is -69.4% (active).

As to `FC(F)(F)Oc1cccc(-c2cc(NCCCCCCNc3cc(-c4cccc(OC(F)(F)F)c4)nc4ccc(N5CCCC5)cc34)c3cc(N4CCCC4)ccc3n2)c1`, the growth was -68.1% (active).

With `Oc1ccc(N=Nc2ccc(Br)cc2)c(O)c1`, the growth is 15.4%.

As for `Cc1ccc(/C=C2\COc3ccc(O)c(O)c3C2=O)cc1`, the growth was -18.5% (active).

`Nc1ccc(/C=N/Nc2ccnc3c(N)cccc23)c2cccnc12`: the growth is -38.4% (active).

On to `O=C(Nc1ccc(F)cc1)Nc1ccc(Cl)c([N+](=O)[O-])c1`, for which the growth is -3.78% (active).

As to `O=C1OC(c2ccc(-c3ccccc3)cc2)=C/C1=C/c1cccs1`, the growth was -47.5% (active).

For the compound `CCN(CC)CCCNCc1cc(-c2ccccc2)nc2ccccc12`, the growth was 91.5%.

With `Cc1ccc(NC(=O)Nc2nc3ccc([N+](=O)[O-])cc3s2)cc1`, the growth was -15.6% (active).

As to `C=C1c2c(C)nn(-c3ccc(NC(C)=O)cc3)c2N(C)C23CC1C1(C)c4c(C)nn(-c5ccc(NC(C)=O)cc5)c4N(C)C(C)(CC12)C3` (stereo not given), the growth is 14.5%.

Regarding `O=[N+]([O-])c1ccc(Br)o1`, the growth was 105%.

As for `Cc1ccc(C2SCC(=O)N2NC(=O)c2[nH]c3ccc(F)cc3c2-c2ccccc2)cc1` (stereo not given), the growth was 96%.

`O=C1CN2CCC1C/C2=C\c1ccnc2c(Cl)cccc12` (stereo not given): the growth is 90.8%.

In the case of `CCCNC(=O)Oc1ccc(/C(=C(\C)c2ccccc2)c2ccc(OCCN3CCCCC3)cc2)cc1`, the growth is 73.6%.

With `Cc1ccc(S(=O)(=O)N2CCCN(c3nc(-c4ccccc4)nc4nc(-c5ccccc5)oc34)CC2)cc1`, the growth was 109%.

As for `CN(C)S(=O)(=O)c1oc(-c2ccccc2)nc1C#N`, the growth is 35%.

`Cc1nc(-c2cc3ccccc3oc2=O)ccc1C(=O)/C=C/c1ccccn1`: the growth is 60.5%.

As for `Cc1nc(-c2cc3ccccc3oc2=O)ccc1C(=O)/C=C/c1ccc(N2CCOCC2)cc1`, the growth is 45.6%.

In the case of `COc1ccc(NC(=O)[C@@H]2C[C@H]2c2ccccc2)c(C(N)=O)c1`, the growth is 101%.

Regarding `CN(C)c1ccc2cc(-c3ccc(Cl)c(Cl)c3)c(N)nc2c1`, the growth is 18.9%.

For the compound `CNCCCNc1nc2ccccc2c2c(=O)c3cc(Cl)ccc3sc12`, the growth was 18.4%.

In the case of `CCCC(=O)OCC1OC(n2cnc3c(=S)nc(N)[nH]c32)C(OC(=O)CCC)C1OC(=O)CCC` (stereo not given), the growth was 47.7%.

Turning to `COC(=O)[C@]12CC[C@@H](C)[C@H](C)[C@@H]1C1=CC[C@@H]3[C@@]4(C)C[C@@H](OC(C)=O)[C@H](OC(C)=O)[C@@](C)(COC(C)=O)[C@@H]4[C@H](O)C[C@@]3(C)[C@]1(C)CC2`, the growth was -6.62% (active).
